Laboratory results from PubChem BioAssay AID2685 (National Center for Advancing Translational Sciences (NCATS), 2010).
Among all 320,000 compounds or so, about 2,100 (0.66%) were called active. About 53% were inconclusive and are not listed. Calls come from the whole dose curve; as a rule, active = well fitted inhibition curve with a large enough effect in the signal ratio, with a control signal flat (not every such curve was filed as active); inconclusive = small, poorly fitted or top-dose-only effect, or effect the other way, or a change in a side signal; inactive = flat fitted curve, though single readings scatter; the % refers to the signal ratio. This excerpt belongs to a sample that is enriched for actives.

Assay: qHTS Assay for Lipid Storage Modulators in Drosophila S3 Cells;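 for cell number change: cells counted by Cell Tracker Red CMTPX staining in the red channel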
Settings: BODIPY lipid droplet fluorescence, 18-24 h, cells fed with added oleic acid; cell number change: measured here: cell count max response; series mostly up to 46.1 µM
Method in brief: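 Drosophila S3 cells loaded with oleic acid (400 uM, as added) and compounds at several concentrations; lipid droplets imaged by 488-nm laser-scanning cytometry, 500–530 nm intensity and object ratio to cell channel. Percent activity normalized to 20 uM Triacsin C.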
Potency is the fitted concentration of half-maximal effect.

Row | SMILES | Potency | cell number change [%]
1 | Cc1cc(C)cc(NC(=O)C(=S)NCc2ccccc2)c1 | inactive | 9.48
2 | COc1ccc(CNc2nc3ccccc3n2Cc2ccc(Cl)cc2)cc1OC | inactive | -0.354
3 | CCN1C(=O)[C@@H]2[C@@H](c3ccc(-c4ccc(F)cc4)cc3)N3CCC[C@@]3(C(=O)OC)[C@@H]2C1=O | inactive | -18.3
4 | CCCCC[C@H]1CN(CCc2ccccc2)C(=O)[C@@H]1CC(=O)NCc1ccc(OC)cc1 | inactive | -13.8
5 | COc1ccc(N(C)S(=O)(=O)c2cccc(C(=O)Nc3nnc(C)s3)c2)cc1 | inactive | -20.6
6 | COCCN1C(=O)N[C@H](c2cccc(C(F)(F)F)c2)C(C(=O)OC)=C1C | inactive | 3.4
7 | CC(=O)Nc1ccc(S(=O)(=O)NC2=C(N3CCN(c4ccc(F)cc4)CC3)C(=O)c3ccccc3C2=O)cc1 | inactive | 3.49
8 | COc1ccc(-c2n[nH]c(=S)n2N)c(OC)c1 | inactive | -28.8
9 | CC(C)(C)C#CCn1c(/C=[N+](\[O-])C2CCCCC2)nc2ccccc21 | inactive | -20.4
10 | CCCc1nc(SCC(=O)N2CCc3ccccc3C2)c2ccccc2n1 | inactive | -13.9
11 | CC(C)Nc1ccc(C(CC(N)=O)NC(=O)Cc2cccc3ccccc23)cc1[N+](=O)[O-] (stereo not given) | inactive | 1.26
12 | O=C(CSc1nnnn1C1CCCC1)NCc1ccc2c(c1)OCO2 | inactive | 
13 | Cc1ccnc(NS(=O)(=O)c2cccc([N+](=O)[O-])c2)c1 | inactive | 3.2
14 | O=S(=O)(c1ccc2ccccc2c1)N1CCCCCC1 | inactive | 0.283
15 | O=C(COC(=O)c1c2c(nc3ccccc13)/C(=C\c1cccs1)CCC2)Nc1ccccc1Cl | 0.58 µM (active) | -12.6
16 | Cc1nn(C)c(Cl)c1CN1CCN(CCC(C)C)C(CCO)C1 (stereo not given) | inactive | 11.3
17 | Cn1c(SCC(=O)NCc2ccco2)nnc1-c1ccc(S(=O)(=O)N2CCOCC2)cc1 | 5.8 µM (active) | -9.46
18 | Nc1ncc(Br)cc1S(=O)(=O)Nc1ccccc1F | inactive | 
19 | Cc1ccc2nc(SCC(=O)Nc3cccc(F)c3)nc(=O)n2c1 | 4.11 µM (active) | 1.08
20 | CCOC(=O)C1CCCN(CCC(=O)Nc2ccc(Br)c(C)c2)C1 (stereo not given) | 18.4 µM (active) | 4.56
21 | O=C(CSc1ncnc2ccccc12)Nc1ccc2c(c1)OCCO2 | inactive | 
22 | CC1(C)C2CCC(C2)C1(C)NC(=O)CNC1CCCCC1 (stereo not given) | inactive | 
23 | O=C(c1ccc(CS(=O)c2cccc(Cl)c2)o1)N1CCN(c2ccccn2)CC1 (stereo not given) | 18.4 µM (active) | -26.2

Row | SMILES | Potency | cell number change [%]
24 | CCOC(=S)SCC(=O)Nc1nc(-c2ccccc2)cs1 | 23.1 µM (active) | -22.6
25 | CCOC(=O)CN1C(=O)C(O)(c2c(C)[nH]c3ccccc23)c2ccccc21 (stereo not given) | inactive | 8.53
26 | CCOc1ccc(CNC(=O)C2Cc3cc(S(=O)(=O)N4CCCCC4)ccc3N2C(C)=O)cc1 (stereo not given) | inactive | 8.5
27 | Cc1cc(-c2ccc(C)c(S(=O)(=O)N3CCN(c4ccccn4)CC3)c2)on1 | inactive | -26.7
28 | O=C(CN1C(=O)COc2ccccc21)N1CCOCC1 | inactive | 
29 | O=C(Nc1cccc(C(=O)O)c1)/C(=C\c1ccco1)NC(=O)c1ccccc1 | inactive | 13
30 | O=C(c1ccc(F)cc1)C1CCN(C(=O)NCc2ccccc2)CC1 | inactive | 2.65
31 | CCOC(=O)CSC1=NC(=O)/C(=C/c2ccc(Br)cc2)S1 | inactive | 1.95
32 | Cc1c(C(=O)NCc2ccc3c(c2)OCO3)oc2ccc(S(=O)(=O)N3CCCC3)cc12 | inactive | -21.4
33 | Cc1ccc2ncnc(Nc3cccc([N+](=O)[O-])c3)c2c1 | 8.2 µM (active) | 12.6
34 | COc1ccc(-c2cc(CNC(=O)CCl)on2)cc1 | inactive | 8.76
35 | CC(C)CC(NC(=O)C1CCC(=O)N1C(=O)OCc1ccccc1)C(=O)NC(Cc1ccccc1)C(N)=O (stereo not given) | inactive | 10.8
36 | CCOC(=O)CSc1ncnc2c1cnn2-c1ccc(Cl)cc1 | 0.184 µM (active) | 4.64
37 | Cc1cccc(N(CC(N)=O)C2SC(=O)NC2=O)c1 (stereo not given) | inactive | 8.77
38 | Cn1c(=O)c2sccc2n2c(CCCC(=O)Nc3ccc(F)cc3F)nnc12 | 9.2 µM (active) | -23.8
39 | O=C(N/N=C/c1ccc2ccccc2c1)c1ccc(COc2ccc3c(c2)CCC3)o1 | inactive | -8.3
40 | COc1ccccc1CNC(=O)c1cccs1 | inactive | -14
41 | CC(=O)c1ccc(OC(C)C)c(CC(C(N)=O)C(N)=O)c1 | 25.9 µM (active) | 
42 | COc1ccccc1CNS(=O)(=O)c1ccc(-n2cccn2)cc1 | inactive | -13.2
43 | Cc1ccc(NC(=O)C2(c3ccccc3)CCOCC2)cc1 | inactive | 16.3
44 | CCCC(=O)Nc1c(-c2ccccc2Cl)c(=O)c2ccccc2n1C | inactive | 21.4
45 | N=c1oc2ccc(Br)cc2cc1C(=O)NC1CCCCCC1 | inactive | -5.41
46 | COC(=O)[C@@H](NC(=O)NCc1ccccc1F)C(C)C | 25.9 µM (active) | -6.12

Row | SMILES | Potency | cell number change [%]
47 | CCOC(=O)C1CCN(C(=O)CCCn2nc(CC)n3c(cc4occc43)c2=O)CC1 | inactive | -12.6
48 | Cn1c(=O)oc2cc(S(=O)(=O)N3CCCCC3)ccc21 | inactive | 4.27
49 | O=C(NC(Cc1ccccc1)C(=O)O)c1ccco1 (stereo not given) | inactive | 6.62
50 | O=C(Nc1cc(Cl)ccc1Oc1ccccc1)C1=COCCO1 | inactive | -27.8
51 | O=C(NCC(c1ccccc1)N1CCCC1)C1CCN(C(=O)Nc2ccccc2)CC1 (stereo not given) | inactive | -22
52 | COc1ccc(/C=C/C(=O)NC(C)CCc2ccccc2)cc1OC (stereo not given) | inactive | 0.149
53 | CC(C)CCNC(=O)CN(C(=O)CCC(=O)Nc1nccs1)C1CCCCC1 | 1.3 µM (active) | -4.17
54 | CCCCCCCCCCCCS[C@H]1CS(=O)(=O)C[C@@H]1O | inactive | -8.76
55 | CCOc1ccc(S(=O)(=O)N2CCCC(C(=O)NCc3ccncc3)C2)cc1C (stereo not given) | inactive | 9.24
56 | CC(C)(C)c1ccc(S(=O)(=O)/N=C2\C=C(NS(=O)(=O)c3ccccc3)C(=O)c3ccccc32)cc1 | inactive | -1.8
57 | CC1Nc2ccc(C(=O)NC3CCCCC3)cc2NC1=O (stereo not given) | 23.1 µM (active) | 18.4
58 | Cc1cccc(OCCC(=O)NNC(=O)c2ccoc2C)c1 | inactive | -9.1
59 | CCOC(=O)C1CCCN(C(=O)C2CCN(S(=O)(=O)c3c(C)noc3/C=C/c3ccccc3F)CC2)C1 (stereo not given) | inactive | 2.99
60 | O=S(=O)(CCc1ccccc1)N1CCOCC1 | 5.8 µM (active) | 1.99
61 | CCOC(=O)c1ccc(NS(=O)(=O)c2c(C)[nH]c(C)c2C(=O)N2CCCCC2)cc1 | inactive | 
62 | Cc1[nH]c2ccccc2c1C(=O)C(=O)N1CCN(C(=O)c2ccco2)CC1 | inactive | 27
63 | Cc1ccc(NC(=O)c2ccc(Cl)c(NC(=O)c3cccs3)c2)cc1 | 25.9 µM (active) | 17.6
64 | CCOC(=O)c1sc(NC(=O)CSc2n[nH]c(-c3ccccc3)n2)c(C#N)c1C | inactive | 
65 | COc1cccc(-c2nn(-c3ccc(C)cc3)cc2C(=O)N(C)CC(=O)Nc2cccc(F)c2)c1 | 6.51 µM (active) | -27.2
66 | CCN(CC)S(=O)(=O)c1ccc(C(=O)/C=C/c2ccc(-c3ccc([N+](=O)[O-])cc3)o2)cc1 | inactive | 6.91
67 | COc1ccc(OC)c(NC(=O)CCN2C(=O)c3cccc([N+](=O)[O-])c3C2=O)c1 | inactive | 12.8
68 | Cc1ccc(CCN=c2c([N+](=O)[O-])nn(-c3ccccc3)n2O)cc1 | inactive | 
69 | COc1ccc(/C=N\Nc2ccccc2[N+](=O)[O-])c(C(=O)O)c1OC | inactive | 2.19

Row | SMILES | Potency | cell number change [%]
70 | O=C(NCC1CCCO1)c1ccc2c(c1)C(=O)N(C1CCCCC1)C2=O (stereo not given) | inactive | 2.66
71 | COc1ccc(CCNC(=O)CC2Nc3cc(C)c(C)cc3NC2=O)cc1OC (stereo not given) | inactive | 21.5
72 | CCOC(=O)c1sc(N2N=C(C)/C(=C\c3ccc(OCC(=O)OC)cc3)C2=O)nc1C | inactive | 0.316
73 | CC(=O)N1CCCc2cc(S(=O)(=O)NC(C(=O)NC3CCCCC3)C(C)C)ccc21 (stereo not given) | inactive | 13.4
74 | CCOC(=O)c1c(NC(=O)CSc2nnc(C)c(=O)[nH]2)sc(C)c1-c1ccc(C)cc1 | inactive | 18.2
75 | CC1(C)CC(N2CCOCC2)=CC(=[N+]2CCOCC2)C1 | inactive | 3.66
76 | CCOC(=O)c1c(NC(=O)c2ccc(S(=O)(=O)N3CCOCC3)cc2)sc2c1CCN(C(C)C)C2 | inactive | 6.84
77 | COc1ccccc1N(CC(=O)Nc1cccnc1)S(=O)(=O)c1ccccc1 | inactive | -18
78 | CCN(CC)c1nc(SCC(=O)O)nc(N(CC)CC)n1 | inactive | 
79 | COc1ccc(C)cc1S(=O)(=O)N(CC(=O)Nc1cccc([N+](=O)[O-])c1)c1cc(C)cc(C)c1 | inactive | 
80 | CCC(C)[C@@H](N)C(=O)N/N=C/c1cccc2nccnc12 (stereo not given in full) | inactive | -7.62
81 | CC(C)(C)NC(=O)NC(=O)COC(=O)Cn1cnc2ccccc2c1=O | inactive | -17.2
82 | CN(C)S(=O)(=O)c1cccc(NC(=O)c2cncc(Br)c2)c1 | inactive | 
83 | CC(=O)c1cccc(NC(=O)c2cc(C)no2)c1 | inactive | 5.99
84 | CS(=O)(=O)c1cccc(C(=O)Nc2ccc(-c3nc4ccccc4[nH]3)cc2)c1 | inactive | 86.3
85 | O=C(O)CCCCCCCCCC[n+]1ccccc1 | inactive | 3.19
86 | C=CCSc1nnc(NC(=O)C2CC(=O)N(Cc3ccc(C)cc3)C2)s1 (stereo not given) | inactive | -7.78
87 | COc1cc2c(cc1NC(=O)c1ccc(C(C)(C)C)cc1)CCCC2 | 16.4 µM (active) | -19.1
88 | O=C(c1ccc([N+](=O)[O-])o1)N1CCOCC1 | inactive | -1.55
89 | CN=C1SC(CC(=O)Nc2ccc(F)cc2F)C(=O)N1/N=C/c1ccc(OC(F)F)c(OC)c1 (stereo not given) | inactive | 8.82
90 | COCCn1nnnc1SCC(=O)c1ccccc1 | 20.6 µM (active) | 2.95
91 | COc1ccccc1CC(=O)Nc1cc(OC)c(NC(=O)c2ccccc2)cc1OC | inactive | -14.4
